Source: PubChem BioAssay (EPA / NIEHS)
Activity calls are given as the source filed them. Rule for the calls: active = hit-call score of the fitted dose curve at least 0.9, where 1 is the maximum; inactive = score below 0.9.

Assay: APR_HepG2_CellCycleArrest_72hr: Apredica 72-hour HepG2 Assay for Cell Cycle Arrest (AID 2282914)
Details: high-content imaging, actives raise or lower the signal
In short: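 Using multiplexed high-content imaging, HepG2 nuclei stained with Hoechst 33342 (2 ug/mL) were analysed for DNA content after fixation and permeabilization. Treatment lasted 72 hr across 0.39–200 uM in duplicate with final DMSO 0.5% v/v; DMSO served as negative control.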

Q: With O=C(O)c1ccc2c(c1)nc(C(=O)NC1CCN(C3CC3)CC1)n2Cc1cc(-c2ccc(Cl)s2)on1 as the compound, how does the outcome read?
A: inactive

Q: With C=CN1CCCC1=O as the compound, how does the outcome read?
A: inactive

Q: For Nc1ccn([C@@H]2O[C@H](CO)[C@@H](O)[C@@H]2O)c(=O)n1, which AC50 is on record?
A: 0.0618 µM (active)

Q: Which outcome does the source give for COCc1nnc(-c2ccc[n+]([O-])c2)n1-c1c(Cl)c(Cl)cc2[nH]c(=O)c(=O)[nH]c12 here?
A: inactive

Q: For C=CCc1cc(S(=O)(=O)c2ccc(O)c(CC=C)c2)ccc1O, which AC50 is on record?
A: 33.7 µM (active)

Q: For NC(N)=O, which outcome is on record?
A: inactive

Q: For O=c1[nH]cnc2c1ncn2[C@H]1CC[C@@H](CO)O1, which outcome is on record?
A: inactive

Q: For CCCCCCCCCCCCCCO, which AC50 is on record?
A: 100 µM (active)

Q: Which AC50 does the source give for CCCCC(CC)C(=O)OCCOCCOCCOC(=O)C(CC)CCCC (stereo not drawn) here?
A: 79.2 µM (active)

Q: Which outcome does the source give for CC[C@H](C)C(=O)O[C@H]1C[C@H](O)C=C2C=C[C@H](C)[C@H](CC[C@@H](O)C[C@@H](O)CC(=O)O)[C@H]21 here?
A: inactive

Q: For OC[C@H]1O[C@@](CO)(O[C@H]2O[C@H](CO)[C@@H](O)[C@H](O)[C@H]2O)[C@@H](O)[C@@H]1O, which outcome is on record?
A: inactive

Q: With c1ccc2c(c1)-c1cccc3c1c-2cc1ccccc13 as the compound, how does the AC50 read?
A: 2.38 µM (active)

Q: For CCc1cccc(CC)c1N, which outcome is on record?
A: inactive
